C8 TRAIL sens – caspase-8 TRAIL sensitization | NB7+C8 cells + TRAIL, ATPlite viability luminescence | inhibition (viability loss, TRAIL sensitization), % at 10 µM | 360,000 compounds, 1% hits;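 active means compounds causing at least 50% loss of cell viability in the single-dose screen, relative to plate controls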
PPC-1+TRAIL kill – kills PPC-1 cancer cells in the presence of TRAIL | 220,000 compounds, 0.41% hits | AID 1443 | PPC-1 cells + TRAIL, ATPLite viability luminescence | cell killing (% activity), % at 4 µM or 5 µM;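 active means cell killing above 50% in the first pass at 4 µM, then a duplicate retest at 5 µM averaging 50% or more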;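 further: plate controls were cells with TRAIL plus DMSO for no effect and medium-only wells lacking cells for full effect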
SENP8 block-1 – inhibitors of human SENP8 protease | Q96LD8 | recombinant SENP8, Nedd8 substrate fluorescence | inhibition, % at 20 µM | 360,000 compounds, 0.64% hits | AID 602440; in the data active means inhibition mostly above about 40%, no sharp cut-off; inactive means mostly below about 27%
Target sequence (Q96LD8 whole entry, looked up): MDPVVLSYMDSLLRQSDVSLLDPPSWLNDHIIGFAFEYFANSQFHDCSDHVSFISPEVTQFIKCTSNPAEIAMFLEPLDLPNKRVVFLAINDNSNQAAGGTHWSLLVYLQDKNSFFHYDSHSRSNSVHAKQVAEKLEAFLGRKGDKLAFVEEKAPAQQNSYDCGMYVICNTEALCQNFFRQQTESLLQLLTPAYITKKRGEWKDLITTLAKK
SENP8 block-2 – inhibitors of human SENP8 protease. purified SENP8, Z-RLRGG-aminoluciferin cleavage, luminescence. Q96LD8. inhibition, % at 10 µM. 330,000 compounds, 1.2% hits. AID 2540; in the data active means inhibition above about 50%
SENP6 block – blocks the human protease SENP6; inhibition, % at 10 µM; 330,000 compounds, 1.8% hits; AID 2599; Recombinant SENP6 catalytic domain, aminoluciferin luminescence;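 active means inhibition above about 50% at the single tested dose, limit read from the data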;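 further: plate controls were DMSO wells with enzyme for no effect and DMSO wells lacking enzyme for full effect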
SENP7 inh – SENP7 protease inhibition; recombinant SENP7, Z-RLRGG-aminoluciferin luminescence, 40 min; Q9BQF6; 330,000 compounds, 1.5% hits; inhibition, % at 5 µM; AID 434973;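 active means inhibition above about 50% at the single test dose, limit read from the data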;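 further: plate controls were DMSO with enzyme for no effect and no enzyme buffer wells for full effect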
Target sequence (Q9BQF6 706-1050 limits assumed): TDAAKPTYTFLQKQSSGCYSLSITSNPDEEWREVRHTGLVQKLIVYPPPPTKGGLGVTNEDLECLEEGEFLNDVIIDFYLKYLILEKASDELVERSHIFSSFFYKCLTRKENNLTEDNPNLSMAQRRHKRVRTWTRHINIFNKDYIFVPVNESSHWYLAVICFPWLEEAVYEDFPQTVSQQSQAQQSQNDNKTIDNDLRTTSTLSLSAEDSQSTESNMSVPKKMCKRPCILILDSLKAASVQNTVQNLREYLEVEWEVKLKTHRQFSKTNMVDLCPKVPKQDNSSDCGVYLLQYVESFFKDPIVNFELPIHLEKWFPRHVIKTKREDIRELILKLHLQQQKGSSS
SENP8 conf – SENP8 (human) inhibition, single concentration confirmation | 1,400 compounds, 15% hits | shares compounds with SENP8 block-1 | inhibition, % at 25 µM | purified SENP8, Nedd8-AMC/pro-Nedd8 cleavage fluorescence, 30 min; in the data active means inhibition mostly above about 39%, no sharp cut-off; inactive means mostly below about 34%
An asterisk follows results filed as active; x = no result given. This is a sample that favours compounds with a hit; in the whole collection about 3% have one here.

SMILES	C8 TRAIL sens	PPC-1+TRAIL kill	SENP8 block-1	SENP8 block-2	SENP6 block	SENP7 inh	SENP8 conf
COc1ccc(-c2cc(C(=O)c3c(N)n(C)c(=O)n(C)c3=O)c3ccccc3n2)cc1OC	35.0	6.9	-31.8	-0.1	-4.6	1.1	x
O=C(O)c1cccc(NC2=C(Cl)C(=O)c3ccccc3C2=O)c1	8.1	24.5	-66.6	x	x	x	x
O=C(Nc1ccccc1)OC1CCC2CC1CCC2OC(=O)Nc1ccccc1 (stereo not given)	12.0	0.1	20.7	2.7	-2.8	1.1	x
CCn1c(=O)c(=O)[nH]c2cc(C(=O)N(C)Cc3ccc(OC)c(F)c3)ccc21	9.6	x	-69.3	2.8	3.6	-2.9	x
O=C(CCN1C(=O)c2ccccc2C1=O)Nc1nc2ccccc2s1	3.0	16.1	11.9	-7.8	7.9	-7.3	x
CC(C)[C@H](NC(=O)N1c2ccccc2NC(=O)[C@@H]1C(C)C)C(=O)N[C@H](Cc1ccccc1)C(=O)O	19.0	x	40.0*	0.6	-0.4	-9.4	-0.1
Cc1ccc(NC(=O)NC2(C(=O)NCc3ccco3)CCCCC2)cc1	8.0	21.1	40.1*	-7.2	-2.2	-3.4	11.9
Cc1ccc(NNC(=O)Nc2ccc(Cl)cc2)nn1	-17.3	-4.0	48.2*	-6.3	-0.8	5.0	1.8
C/C(=N\NC(=O)c1cccc(F)c1)c1cccc(NC(=O)c2ccc(F)cc2)c1	20.5	23.4	7.4	-1.9	-2.6	1.6	x
CCCCNC(=O)c1ccc(NS(=O)(=O)c2ccc3[nH]c(=O)[nH]c3c2)cc1	-15.2	x	-3.6	3.6	7.1	-5.9	x
O=[N+]([O-])c1ccc(N2CCOCC2)cc1NCc1ccccc1	-0.2	16.5	42.4*	2.9	13.6	2.7	8.8
Cc1onc(-c2ccccc2Cl)c1-c1nc(-c2ccccn2)no1	19.0	11.9	40.8*	1.1	-0.8	9.6	10.5
O=[N+]([O-])c1ccc(C=NNC(=S)NN=Cc2ccc([N+](=O)[O-])cc2)cc1	9.1	x	70.1*	x	x	x	13.2
Nc1nc2sc3c(c2cc1C(=O)N1CCOCC1)CCCC3	-10.7	0.8	-479.0	-4.9	-25.1	-7.1	x
O=C(C[n+]1cc(-c2ccccc2)n2c1CCCCC2)c1ccc(Br)cc1	2.7	10.7	45.5*	-4.3	-16.1	6.3	9.5
CC(C)(C)OC(=O)NCCCC[C@H](NC(=O)c1nc[nH]c1C(=O)N1CCc2ccccc2C1)C(=O)OC(C)(C)C	16.0	27.3	11.5	1.4	-3.6	1.0	x
COc1ccc(-c2csc(Nc3ccccn3)n2)cc1OC	10.1	x	0.2	9.6	4.9	1.3	x
CC(C)C[C@H]1CNC(=O)C(=O)N1CC1CCN(CC2CCC(C)CC2)CC1 (stereo not given in full)	10.8	x	7.4	x	x	x	x
COc1ccccc1N=C(C)C1=C(O)CSC1=O	9.7	-13.7	27.8	-6.0	-10.4	9.1	x
Cc1nc2ccccc2n1CC(O)COCC1CC=CCC1 (stereo not given)	8.2	6.6	43.0*	-2.8	-1.5	-2.0	-4.8
COC(=O)N/N=C1/C/C(=N\NC(=O)OC)c2ccccc21	-10.4	9.3	80.7*	17.5	15.9	15.3	96.2*
CCCN(CCC)CCCNc1ccc(C(=O)Nc2cccc(OC)c2)cc1[N+](=O)[O-]	-3.3	4.6	35.3*	-6.2	-9.0	-15.7	5.6
C/C(=C\C(=O)c1ccc(Br)cc1)Nc1cccc(Cl)c1	16.3	x	40.4*	-13.1	4.9	-2.1	-11.6
O=C(Nc1ccc(C(=O)N2CCCCC2)cc1)c1ccccc1Br	-6.7	x	4.3	1.5	0.2	-4.5	x
CCOC(=O)c1sc(C)c2c(=O)n(CC(=O)c3ccc(Br)cc3)nnc12	-13.6	11.2	40.5*	-6.4	-8.9	3.6	17.9
SMILES	C8 TRAIL sens	PPC-1+TRAIL kill	SENP8 block-1	SENP8 block-2	SENP6 block	SENP7 inh	SENP8 conf
CN(C)C(CNC(=O)C1CC(=O)N(c2cccc(C(F)(F)F)c2)C1)c1ccccc1 (stereo not given)	2.1	x	-3.2	x	x	x	x
COC(=O)C1=C(C)NC=C([N+](=O)[O-])C1c1ccc(OC)cc1 (stereo not given)	2.3	25.0	2.0	-12.6	13.5	-10.5	x
O=C(CCN1CCN(c2ccccc2)CC1)N/N=C/c1ccc([N+](=O)[O-])o1	5.6	17.9	55.1*	8.2	21.0	4.1	38.6
Cc1cccc(N2CCN(C3=NC(=O)C(Cc4ccccc4)S3)CC2)c1 (stereo not given)	-1.0	-3.8	24.7	-8.3	-20.1	-7.2	x
Cc1nc(Nc2ccc3c(c2)OCCO3)c2oc3ccccc3c2n1	-4.7	-3.1	-54.5	3.0	1.8	4.5	x
CN(C(=S)Nc1cccnc1)c1ccc(O)cc1	-1.1	8.3	40.3*	x	x	x	12.0
Cc1cc(Cl)ccc1Oc1ccccc1C(=O)CC#N	-7.0	-3.5	4.5	5.5	10.7	12.4	x
CC(=O)O[C@H]1C[C@@]2(O)[C@@H](OC(=O)c3ccccc3)C3[C@@](C)([C@@H](O)C[C@H]4OC[C@@]34OC(C)=O)[C@@H](O)[C@H](OC(C)=O)C(=C1C)C2(C)C (stereo not given in full)	19.1	x	43.4*	-4.9	-7.7	-0.1	15.2
COc1ccc(C(C)(NC(C)=O)c2nc(-c3cccc4cccnc34)cs2)cc1 (stereo not given)	-10.0	x	-223.6	x	x	x	x
O=C1c2ccccc2C(=O)c2c(O)c(O)cc(O)c21	-5.5	x	18.3	9.8	13.8	5.9	x
COc1ccc(C(=O)CNc2ccc(C)cc2C)cc1	-17.9	0.0	54.1*	-7.1	-7.1	12.6	14.3
O=[N+]([O-])c1ccc(N/N=C2\CC3CC=CC23)c([N+](=O)[O-])c1 (stereo not given)	-10.5	-10.0	40.1*	-2.4	-10.8	4.3	19.2
CC(=O)OCCCNc1cc(Sc2nc3ccccc3s2)c2nonc2c1[N+](=O)[O-]	38.4	-4.2	59.5*	91.7*	83.8*	80.7*	35.4
CN(C)c1ccc(NC(=S)c2ccc3ccccc3n2)cc1	0.4	x	41.5*	-12.4	5.3	-14.4	18.2
CC(Sc1nc2ncc(Cl)cc2[nH]1)C(=O)Nc1ccccc1[N+](=O)[O-] (stereo not given)	-9.9	x	14.4	x	x	x	x
O=C(NCCCN1CCCCCC1)C1CC(=O)N(CCc2ccccc2)C1 (stereo not given)	-7.7	11.5	55.9*	2.6	0.1	2.2	9.0

Screens as filed in PubChem BioAssay.
